# Assay results: PubChem BioAssay
# Biological target: Dickkopf-related protein 1 (Homo sapiens) (UniProt O94907)
# Test: DKK1 binders on small-molecule microarrays, primary screen, biochemical, small-molecule microarray, 635 nm fluorescence scan (AID 1106);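 also: score merges emission near 667 nm with signal to noise over three replicate slides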
# Conditions: DKK1 binding, higher = more signal
# Dickkopf-related protein 1 (Homo sapiens), sequence (O94907 whole entry, looked up): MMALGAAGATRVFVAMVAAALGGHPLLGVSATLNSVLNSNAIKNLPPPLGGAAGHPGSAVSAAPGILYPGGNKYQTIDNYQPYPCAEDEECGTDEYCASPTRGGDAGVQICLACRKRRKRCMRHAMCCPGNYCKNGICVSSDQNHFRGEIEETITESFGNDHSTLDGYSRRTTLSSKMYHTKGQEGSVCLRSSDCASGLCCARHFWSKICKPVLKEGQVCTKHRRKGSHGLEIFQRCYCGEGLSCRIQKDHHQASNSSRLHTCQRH
row,Compound,composite z-score
1,CCCCCCCCCCC(O)C1C=CC2C(=O)N(c3ccccc3)C(=O)C2N1Nc1ccccc1F (stereo not given),-0.867
2,COc1ccc(C(O)C2C=CC3C(=O)N(c4ccccc4)C(=O)C3N2Nc2ccc(C(C)C)cc2)c2ccccc12 (stereo not given),-0.0879
3,O=C1C2C=CC(C(O)c3cc(C(F)(F)F)cc(C(F)(F)F)c3)N(Nc3ccccc3F)C2C(=O)N1c1ccccc1 (stereo not given),-0.795
4,C=C(CCCC)C(=O)CC[C@@H](OC(=O)c1cccnc1)c1ccc(OCCO)cc1,0.714
5,C=C(/C(=C/C[C@@H](OC(=O)c1ccncc1)c1cccc(OCCO)c1)c1cnc2ccccc2c1)C(C)C,0.858
6,CC(C)CNC(=O)[C@@]1(c2ccc([N+](=O)[O-])cc2)CC(=O)N(C2CCCCC2)[C@@H]1c1ccc(CO)cc1,-0.362
7,C[C@]1(C(=O)O)c2ccccc2C(=O)N(Cc2ccc(OC(F)(F)F)cc2)[C@H]1c1ccc(CO)cc1,-0.656
8,C=C(COC)C(=O)CC[C@H](OC(=O)c1cccnc1)c1ccc(CO)o1,1.42
9,COCCOC(=O)N1C(=O)[C@@]2(c3cc(C#CCC(C(=O)OC)C(=O)OC)ccc31)[C@H](C(=O)NC[C@H](O)c1ccccc1)[C@H]1C(=O)O[C@H](c3ccccc3)[C@H](c3ccccc3)N1[C@@H]2c1ccc(O)cc1,-0.224
10,Cc1cccc([C@H]2C[C@H]3C(Br)=C[C@@H]2C(=O)[C@]32CO2)c1,0.404
11,C=CCC(OC(C)=O)[C@@H]1[C@@H](N(Cc2ccc(-c3cccc(C(F)(F)F)c3)o2)C(=O)c2cccc3ccccc23)c2cc(OCCCO)ccc2N1C(=O)Cc1ccc(OC)cc1 (stereo not given in full),-0.141
12,CC(C)C[C@@H]1NC(=O)[C@@]23C(=O)N[C@@H](Cc4ccccc4)C2[C@H](C)[C@@]2(C)O[C@H]2C3/C=C/C/C=C\CNC(=O)[C@@H](C)NC1=O (stereo not given in full),0.431
13,CCOC(=O)C1=CCN(S(=O)(=O)c2ccc(C)cc2)C1c1ccccc1 (stereo not given),0.22
14,COCCOC(=O)N1C(=O)[C@@]2(c3ccccc31)[C@H](c1ccccc1OCCO)N1[C@H](c3ccccc3)[C@H](c3ccccc3)OC(=O)[C@H]1[C@@H]2C(N)=O,1.16
15,C=C(COC)C(=O)CC[C@@H](OC(=O)c1cccnc1)c1ccccc1OCCO,0.18

# Test system: Inhibin beta A chain (activin A)
# Test: INHBA (activin A) binders on microarrays, primary screen, biochemical, small-molecule microarray, 635 nm fluorescence scan (AID 1107);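 also: mouse activin A protein probed at 4.33 µg/mL on printed slides; score merges bound-protein fluorescence near 667 nm with spot signal-to-noise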
# Conditions: small-molecule microarray binding, higher = more signal
row,Compound,composite z-score
1,[N-]=[N+]=Nc1ccccc1C[C@]1(C(=O)O)N=C(c2ccc(OCCCO)cc2)O[C@H]1c1ccccc1,0.86
2,CN1C(=O)[C@@]2(Cc3ccccc3)N=C(c3ccc(OCCCO)cc3)O[C@H]2c2ccccc21,1.16
3,NC(=O)[C@@H]1[C@H]2C(=O)O[C@H](c3ccccc3)[C@H](c3ccccc3)N2[C@H](c2ccc(OCCO)cc2)[C@@]12C(=O)Nc1ccc(C#CCCO)cc12,0.297
4,Cc1ccc(S[C@]2(C(=O)NC(C)C)CC(=O)N(Cc3ccccc3Cl)[C@@H]2c2ccc(CO)cc2)cc1,-0.318
5,CC(C)=CCCC(C)=CC(O)C1C=CC2C(=O)N(c3ccccc3)C(=O)C2N1Nc1ccccc1F (stereo not given),0.418
6,COc1cc2c(cc1OC)CN(C(=O)[C@@H]1[C@H]3C(=O)O[C@H](c4ccccc4)[C@H](c4ccccc4)N3[C@H](c3ccc(O)cc3)[C@@]13C(=O)Nc1ccc(C#CCCO)cc13)CC2,0.924
7,COc1cc(NN2C(C(O)C3CCCCC3)C=CC3C(=O)N(C)C(=O)C32)cc(OC)c1OC (stereo not given),0.823
8,CC(C)C(CO)N1C(=O)[C@@H]2[C@H]3C(=O)OCC=C[C@H]3OC23C=CCN(C(C)(C)C)C(=O)[C@@H]13 (stereo not given in full),0.83
9,COC(=O)[C@@]1(Cc2ccc(OC)cc2)[C@H]2c3cc(C(=O)N4CCCC4)n(Cc4ccc(S(C)(=O)=O)cc4)c3C[C@H]2CN1C(=O)c1ccccc1,0.881
10,CCCNC(=O)[C@@]1(Sc2ccc(C)cc2)CC(=O)N(C2CCCCC2)[C@@H]1c1ccc(CO)cc1I,-0.277
11,CO[C@H]1O[C@H](CO)[C@@H](OC(=O)Nc2ccc(C#N)cc2)[C@@H]2OC(=O)[C@H](Cc3cccc(Br)c3)C/C=C/C[C@@H](Cc3cccc(Br)c3)C(=O)O[C@@H]12,-0.247
12,COCCOC(=O)N1C(=O)[C@@]2(c3cc(C#CC4(O)CCCCCC4)ccc31)[C@H](C(=O)N1CCN(c3ncccn3)CC1)[C@H]1C(=O)O[C@H](c3ccccc3)[C@H](c3ccccc3)N1[C@@H]2c1ccccc1OCCO,0.521
13,CCCC=C(CCC)[C@@H](NC(=O)CCc1ccccc1)c1ccc(C(F)(F)F)cc1,0.724
14,CC(C)[C@H]1NC(=O)[C@@]23C(=O)N[C@@H](Cc4ccccc4)C2[C@H](C)[C@@]2(C)O[C@H]2C3/C=C/CCC/C=C/CNC(=O)[C@H](Cc2ccccc2)NC1=O (stereo not given in full),0.943
15,CCCCNC(=O)c1ccc(C#C[Si](C(C)C)(C(C)C)C(C)C)c(OC(C)=O)c1,1.59
16,C=C(/C(=C/C[C@H](OC(=O)c1ccncc1)c1ccccc1OCCO)c1cnc2ccccc2c1)C(C)C,1.72
17,COc1cc(NN2C(C(O)c3cc(OC)c(OC)c(OC)c3)C=CC3C(=O)N(c4ccccc4)C(=O)C32)cc(OC)c1OC (stereo not given),0.759
18,COC(=O)[C@@]1(Cc2ccccc2)[C@H]2c3cc(C(=O)N4CCCC4)n(CCSCCO)c3C[C@H]2CN1C(=O)c1ccccc1,0.964

row,Compound,composite z-score
1,COCCOC(=O)N1C(=O)[C@@]2(c3cc(C#Cc4ccc(OC)cc4)ccc31)[C@H](c1ccc(OCCO)cc1)N1[C@H](c3ccccc3)[C@H](c3ccccc3)OC(=O)[C@H]1[C@@H]2C(=O)Nc1nc2ccccc2s1,0.598
2,COCCOC(=O)N1C(=O)[C@@]2(c3cc(C#CCC(C(=O)OC)C(=O)OC)ccc31)[C@H](c1ccc(O)cc1)N1[C@H](c3ccccc3)[C@H](c3ccccc3)OC(=O)[C@H]1[C@@H]2C(=O)NC[C@H](O)c1ccccc1,0.466
3,CCCCCCCCCCC(O)C1C=CC2C(=O)N(c3ccccc3)C(=O)C2N1Nc1ccccc1F (stereo not given),1.21
4,COc1ccc(C(O)C2C=CC3C(=O)N(c4ccccc4)C(=O)C3N2Nc2ccc(C(C)C)cc2)c2ccccc12 (stereo not given),0.87
5,O=C1C2C=CC(C(O)c3cc(C(F)(F)F)cc(C(F)(F)F)c3)N(Nc3ccccc3F)C2C(=O)N1c1ccccc1 (stereo not given),0.37
6,C=C(CCCC)C(=O)CC[C@@H](OC(=O)c1cccnc1)c1ccc(OCCO)cc1,0.982
7,C=C(/C(=C/C[C@@H](OC(=O)c1ccncc1)c1cccc(OCCO)c1)c1cnc2ccccc2c1)C(C)C,1.52
8,CC(C)CNC(=O)[C@@]1(c2ccc([N+](=O)[O-])cc2)CC(=O)N(C2CCCCC2)[C@@H]1c1ccc(CO)cc1,0.517
9,C[C@]1(C(=O)O)c2ccccc2C(=O)N(Cc2ccc(OC(F)(F)F)cc2)[C@H]1c1ccc(CO)cc1,0.496
10,C=C(COC)C(=O)CC[C@H](OC(=O)c1cccnc1)c1ccc(CO)o1,0.488
11,COCCOC(=O)N1C(=O)[C@@]2(c3cc(C#CCC(C(=O)OC)C(=O)OC)ccc31)[C@H](C(=O)NC[C@H](O)c1ccccc1)[C@H]1C(=O)O[C@H](c3ccccc3)[C@H](c3ccccc3)N1[C@@H]2c1ccc(O)cc1,-0.29
12,Cc1cccc([C@H]2C[C@H]3C(Br)=C[C@@H]2C(=O)[C@]32CO2)c1,1.37
13,C=CCC(OC(C)=O)[C@@H]1[C@@H](N(Cc2ccc(-c3cccc(C(F)(F)F)c3)o2)C(=O)c2cccc3ccccc23)c2cc(OCCCO)ccc2N1C(=O)Cc1ccc(OC)cc1 (stereo not given in full),1.08
14,CC(C)C[C@@H]1NC(=O)[C@@]23C(=O)N[C@@H](Cc4ccccc4)C2[C@H](C)[C@@]2(C)O[C@H]2C3/C=C/C/C=C\CNC(=O)[C@@H](C)NC1=O (stereo not given in full),1.27
15,CCOC(=O)C1=CCN(S(=O)(=O)c2ccc(C)cc2)C1c1ccccc1 (stereo not given),0.867
16,COCCOC(=O)N1C(=O)[C@@]2(c3ccccc31)[C@H](c1ccccc1OCCO)N1[C@H](c3ccccc3)[C@H](c3ccccc3)OC(=O)[C@H]1[C@@H]2C(N)=O,0.186
17,C=C(COC)C(=O)CC[C@@H](OC(=O)c1cccnc1)c1ccccc1OCCO,1.51
